The record followed here is the supplement of paper PMC8728848.

What all share (test): glycan array binding signal (z-score within array); higher = stronger binding
Holding throughout (conditions): glycan notation: IUPAC condensed, linker removed

Assay [1] deals with GlcNAc(b1-3)Gal(b1-4)GlcNAc(b1-3)Gal(b1-4)GlcNAc(b1-2)[GlcNAc(b1-3)Gal(b1-4)GlcNAc(b1-3)Gal(b1-4)GlcNAc(b1-6)]Man(a1-6)[GlcNAc(b1-3)Gal(b1-4)GlcNAc(b1-3)Gal(b1-4)GlcNAc(b1-2)Man(a1-3)]Man(b1-4)GlcNAc(b1-4)[Fuc(a1-6)]GlcNAc. Put shortly: (§1)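 The binding signal is a Z-score computed within each array. Data were drawn from 3228 arrays in the Consortium for Functional Glycomics database, restricted to those with a known protein sequence. Scores were averaged over arrays of the same protein sequence at different concentrations or buffers, and over linkers, and negative values can be taken as non-binding.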

Assay [2] deals with GlcNAc(b1-4)GlcNAc(b1-4)GlcNAc. Put shortly: as §1
Assay [3] concerns the target Kdn(a2-3)Gal(b1-4)[Fuc(a1-3)]GlcNAc. In outline:
as §1

Assay [4] deals with Man(a1-2)Man(a1-6)[Man(a1-3)]Man(a1-6)[Man(a1-2)Man(a1-2)Man(a1-3)]Man. Put shortly: as §1
Assay [5] has as its target Man(a1-3)[Man(a1-6)]Man(a1-6)[Man(a1-3)]Man. In outline:
as §1

For assay [6], the target named is Neu5Ac(a2-3)Gal(b1-3)GlcNAc(b1-3)GalNAc. In outline:
as §1

Assay [7] addresses Neu5Ac(a2-3)Gal(b1-3)[Fuc(a1-4)]GlcNAc(b1-3)Gal(b1-3)[Fuc(a1-4)]GlcNAc. Put shortly: as §1
The target of assay [8] is Neu5Ac(a2-3)Gal(b1-4)GlcNAc(b1-2)[Neu5Ac(a2-3)Gal(b1-4)GlcNAc(b1-4)]Man(a1-3)[GlcNAc(b1-4)][Neu5Ac(a2-3)Gal(b1-4)GlcNAc(b1-2)[Neu5Ac(a2-3)Gal(b1-4)GlcNAc(b1-6)]Man(a1-6)]Man(b1-4)GlcNAc(b1-4)GlcNAc. In outline:
as §1

In assay [9] the target is Neu5Ac(a2-3)Gal(b1-4)[Fuc(a1-3)]GlcNAc(b1-3)GalNAc. In outline:
as §1

The next assay has as its target Neu5Ac(a2-3)GalNAc. In outline:
as §1

In assay [10] the target is Neu5Ac(a2-3)[GalNAc(b1-4)]Gal(b1-4)Glc. In outline:
as §1

Assay [11] has as its target Neu5Ac(a2-6)Gal(b1-4)GlcNAc(b1-2)Man(a1-3)[GlcNAc(b1-4)][Neu5Ac(a2-6)Gal(b1-4)GlcNAc(b1-2)Man(a1-6)]Man(b1-4)GlcNAc(b1-4)GlcNAc. In outline:
as §1

Assay [12] deals with Neu5Ac(a2-6)Gal(b1-4)GlcNAc(b1-2)[Neu5Ac(a2-6)Gal(b1-4)GlcNAc(b1-4)]Man(a1-3)[GlcNAc(b1-4)][Neu5Ac(a2-6)Gal(b1-4)GlcNAc(b1-4)Man(a1-6)]Man(b1-4)GlcNAc(b1-4)GlcNAc. Put shortly: as §1
Assay [13] concerns the target Neu5Ac(a2-6)Gal(b1-4)GlcNAc(b1-3)Gal(b1-4)GlcNAc(b1-2)Man(a1-3)[Neu5Ac(a2-6)Gal(b1-4)GlcNAc(b1-3)Gal(b1-4)GlcNAc(b1-2)Man(a1-6)]GalNAc. Put shortly: as §1
The target in assay [14] is Neu5Ac(a2-6)Gal(b1-4)GlcNAc(b1-3)Gal(b1-4)GlcNAc(b1-3)Gal(b1-4)GlcNAc. In outline: as §1
For assay [15], the target named is Neu5Ac(a2-6)Gal(b1-4)GlcNAc(b1-3)GalNAc. In outline: as §1
The target of assay [16] is Neu5Ac(b2-6)Gal(b1-4)GlcNAc. In outline: as §1

About 410 targets per protein were measured; listed, in parts, are those with the strongest signals and a random draw of the rest.

B1: SP8524D-bot-399-27-399 (Bacteroides ovatus) (protein)
chain: DAKYDTLDTHAYIEEALSSTSQKVTVQATGESFTTLNVHLSNLSSTDNHYKLVTDQSVLDTYNHINGTGYIMLPKDYYTLPETITVKAGQYAADALSIALKAFSQEMMKSGESYALPVKLVLQDGSISPMENTGTFVILAESIIEFSAPMFVGAPSLKANKFTESPETYSQYTIEVRFQVANTADRDRAVFKNGGDDANFILLRFEDPQSDNENYKAHSLVQIVGRNRLYLNPSNSFKPNEWQHLALVCDGSNYRLYINGVDSGVLSIPTGATTFSDVNWFCLGDDSYSRWGNCKILMSEARIWSVVRSASQIQNNMTQVSPKSVGLEAYWRFNEGQGNVFEDATGKGHTLTTSATPTWIDGILSTDKSTEWK
On to B1, for which the “glycan array binding signal (z-score)” value in [1] was 1.11; in assay [2] it was -0.187; in assay [3] it was 0.119; in assay [4], -0.455; in [5], 0.159; in [6], -0.628. For the same molecule, the “glycan array binding signal (z-score)” value was 0.014 in [7]; -0.648 in assay [8]; 0.96 in assay [9]; -0.038 with Neu5Ac(a2-3)GalNAc; 0 in [10]; 0.589 in assay [11]. For the same molecule, the “glycan array binding signal (z-score)” value in assay [12] was 0.44; in assay [13], 0.437; in [14], -0.075; in assay [15], -0.138; in assay [16] it was -0.048.
